HEK cytotox: cytotoxic compounds in HEK 293 cells. HEK 293 viability, ATP luminescence (CellTiter-Glo), 48-72 h. Potency, µM (top dose mostly 115 µM), without a hit: at the highest dose activity change, negative = cytotoxicity, actives largely listed as inhibitors. 94,000 compounds, 6.6% hits. AID 1345083; further: nearly all actives have a fitted effect of over 60% in size
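Cytotoxicity was scored by loss of ATP-coupled luminescence (CellTiter-Glo) in HEK 293 cells. Compound treatment ran 48 or 72 hr at 37 degree Celsius, 5% CO2, 95% humidity.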
GPT2 inh: inhibitors of human GPT2 alanine aminotransferase | Q8TD30 | 100,000 compounds, 0.25% hits | Recombinant GPT2, coupled pyruvate oxidase/HRP Amplex Red fluorescence | Potency, µM (highest dose often 57.7 µM), inactives show at the highest dose activity change, negative = inhibition, usual class: inhibitors; further: nearly all actives have a fitted effect of over 60% in size
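Recombinant GPT2 (10ng/uL) with 250uM a-KG and 2mM L-alanine, 30 min at room temperature, in HEPES pH 7.5 buffer. Pyruvate detected by pyruvate oxidase/HRP/Amplex Red fluorescence after 30 min in the dark; AOA (50uM) as positive control.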
hNpr1 antagonist: antagonists of human natriuretic peptide receptor Npr1 | 76,000 compounds, 1.6% hits | HEK293 hNpr1 GloSensor cGMP, ANP-stimulated luminescence | Potency, µM (top dose mostly 46.3 µM), for the others: at the highest dose activity change, negative = inhibition, actives largely listed as inhibitors | P16066; calls by dose curve; further: nearly all actives have a fitted effect of over 60% in size
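HEK293 cells stably expressing human Npr1 and cGMP GloSensor pGS-40F, loaded 2 h with 2% GloSensor reagent, given compound 30 min at room temperature. Luminescence read before and 20 min after 0.1 nM hNppA.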
NIH3T3 tox: cytotoxic compounds in NIH 3T3 cells. NIH 3T3 viability, CellTiter-Glo ATP luminescence, 48-72 h. 94,000 compounds, 4.3% hits. Potency, µM (highest dose often 96.7 µM), inactives show at the top dose activity change, negative = cytotoxicity, usual class: inhibitors; further: nearly all actives have a fitted effect of over 55% in size
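Luminescent ATP readout (CellTiter-Glo, 10 min RT) after 48 or 72 hr compound exposure of NIH 3T3 cells seeded at 400 cells/well in 1536-well format; quantitative HTS.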
FLuc inh: blocks purified firefly luciferase enzyme activity; purified P. pyralis luciferase, luminescence, biochemical; Potency, µM (series often up to 115 µM), most hits filed as inhibitors; 76,000 compounds, 2.5% hits; AID 1347043; further: nearly all actives have a fitted effect of over 65% in size
Target sequence (P08659 whole entry, looked up): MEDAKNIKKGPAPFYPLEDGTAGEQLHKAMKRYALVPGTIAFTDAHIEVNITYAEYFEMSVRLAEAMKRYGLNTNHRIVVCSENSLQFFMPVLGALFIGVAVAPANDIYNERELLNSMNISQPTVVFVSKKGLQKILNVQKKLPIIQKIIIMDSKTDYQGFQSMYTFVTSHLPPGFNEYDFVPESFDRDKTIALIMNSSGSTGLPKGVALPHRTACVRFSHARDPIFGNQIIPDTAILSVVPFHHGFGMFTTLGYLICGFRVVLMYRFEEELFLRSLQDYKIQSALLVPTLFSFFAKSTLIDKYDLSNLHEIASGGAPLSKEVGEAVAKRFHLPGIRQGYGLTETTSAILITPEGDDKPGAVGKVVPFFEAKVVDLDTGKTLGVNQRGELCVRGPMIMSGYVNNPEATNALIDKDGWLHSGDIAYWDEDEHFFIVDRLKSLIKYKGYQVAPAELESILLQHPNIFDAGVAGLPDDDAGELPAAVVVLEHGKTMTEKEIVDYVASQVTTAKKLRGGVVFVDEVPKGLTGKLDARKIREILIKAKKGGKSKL
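Luminescence read by CCD imager after adding enzyme (10nM final) to wells holding compound, titrated in qHTS. Substrates 10uM each D-luciferin and ATP; buffer 50mM Tris acetate pH 7.5, 10mM Mg acetate, Tween-20, BSA.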
Numbers without * were called inactive; i = inactive; ? = inconclusive; · = no result shown; [ ] = dose if it differs, or a comment. A selection: hits, their analogues and other compounds. The true share with any hit is near 10%. Unless noted, the call rests on the fitted dose curve; in most records, active means well fitted curve in the direction sought with a large enough effect; inconclusive means small, poorly fitted or top-dose-only effect, or another doubt; inactive means no such curve, though single readings can be large; an effect the other way counts as inactive or inconclusive. On the % scale 0 is the no-effect control and ±100 the full control effect; potency means the concentration at half of the fitted maximal effect.

SMILES	HEK cytotox	GPT2 inh	hNpr1 antagonist	NIH3T3 tox	FLuc inh
CCOc1ccccc1NC(=O)Cn1c(N2CCc3ccccc3C2)nc(C)cc1=O	?	-8%	?	?	i
COc1ccc(-c2ccc3onc(C)c3n2)cc1OC	?	-1%[88.5 µM]	-2%[70.6 µM]	40µM*	i
O=C(Nc1ccc2c(c1)OCCO2)N1CCC2(CC1)CC(N1CCOCC1)CCO2 (centres undefined)	2%	i	·	-13%	·
CSc1ccc(CN2C(=O)C3(CCOCC3)CC2c2nnnn2C(C)(C)C)cc1 (centres undefined)	-9%	i	-9%	-26%	i
CN(C)Cc1ccc(-c2cc3c(ccn3Cc3ccncc3)c(N3CCOCC3)n2)cc1	100µM*	i	-1%[70.6 µM]	?	i
COc1ccc(-c2nc(C)nc3c2CCN(Cc2cccc4ccccc24)CC3)cc1	40µM*	i	3%	?	i
Cc1cc(Br)ccc1NC(=O)C[C@H]1NC(=O)c2ccccc2NC1=O	?	-4%	-8%	20µM*	i
Cc1ccc(-c2cccc(CN3CCCC(N[S+](=O)([O-])c4c(C)noc4C)C3)c2)cc1Cl (centres undefined)	13µM*	-8%	·	16µM*	·
CN1CC2(CCCN(C(=O)CCc3ccccc3Cl)CC2)OC1=O (centres undefined)	-1%	i	1%	-10%	i
COc1ccc(-c2noc([C@@H]3CCCN3C3CCCCC3)n2)cn1	?	i	-3%[70.6 µM]	?	i
CN(C)C(=O)c1cn(C2CNC2)nn1	-17%	i	1%	-6%	i
CN(CC1CCOCC1)C(=O)Nc1ccccc1C(F)(F)F	16%	i	1%	i	i
CN(Cc1cccnc1)C(=O)CCC[C@H]1NC[C@@H]2C[C@H]1CN(Cc1ccccc1)C2	5%	-12%	2%	i	i
O=C(Nc1ccc2c(N3CCOCC3)ncnc2c1)c1ccc(F)c(Cl)c1	?	1%	-1%	35µM*	i
O=C(CCc1ccc2c(c1)OCO2)N[C@H](c1ccccn1)C1CC(O)C1 (some centres undefined)	-25%	i[11.5 µM]	-9%	-13%	i
COc1ccc(NC(=O)N2CCC[C@H]2c2nc(-c3ccc(F)cc3)n[nH]2)c(OC)c1	-5%	i	·	-17%	·
Cc1nc2scc(CC(=O)NC3CC3)n2c(=O)c1-c1cc(C)n(-c2ccccc2F)n1	-13%	?	2%	-12%	i
O=C(NC1CCN(c2cnn(Cc3ccccc3)c(=O)c2)CC1)c1ccsc1	-17%	2%	6%	-16%	i
CN(CCn1ccnc1)c1ccc(-c2nc(-c3cccc(Cl)c3)no2)cn1	35µM*	i	?	?	3.2µM*
Fc1ccccc1CCC1CCCN(c2nnnn2-c2ccccc2)C1 (centres undefined)	?	-4%	0%	?	i
CC(C)NC(=O)c1cc(-c2cccc(C(F)(F)F)c2)c2cccn2n1	35µM*	i	·	?	·
O=Cc1ccc(-c2cccc(O)c2)cc1	?	-5%[88.5 µM]	·	?	·
C[C@@H](NCC1CCCC1)c1onc(-c2cccnc2)c1C(=O)O	i	-11%[88.5 µM]	-1%[70.6 µM]	i	i
O=C(NCCCc1ccccc1)c1n[nH]c2c1CN(C(=O)c1ccc(F)c(F)c1)CC2	?	5%	·	35µM*	·
COc1cc(-c2cnc3n[nH]c(-c4ccc(F)cc4C)c3n2)ccn1	79µM*	i	-5%[70.6 µM]	?	i
O=C(C[C@@H]1CCNC[C@@H]1Cc1cc(-c2ccc(F)cc2)on1)N1CCC(Cc2ccccc2)CC1	32µM*	-3%	1%	20µM*	i
COc1ccc(-c2cnc3[nH]cc(CC(=O)NCCN(C)C)c3c2)cc1	100µM*	3%[88.5 µM]	-12%[70.6 µM]	50µM*	i
C[S+](=O)([O-])c1ccc(-c2nccc3c(=O)cc(-c4cccnc4)oc23)cc1	?	?	-3%[70.6 µM]	25µM*	i

Bioassay records deposited in PubChem BioAssay by National Center for Advancing Translational Sciences (NCATS).
